Assay results taken from PubChem BioAssay AID2061166 (Soto Lab, Mitchell Center for Alzheimers Disease and …, 2025).
Active and inactive are the calls of the source.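 How the source made its calls: active means mean tau seeding fluorescence area under 1% of vehicle, meaning inhibition above a set limit; inactive means the rest.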

Each compound was assayed against Microtubule-associated protein tau (Homo sapiens) (UniProt P10636) (assay: blockers of AD brain-seeded tau fibril growth – biochemical, seed amplification, ThT fluorescence, primary screen (AID 2061166)). Settings: Recombinant tau seeded by AD brain, ThT fluorescence AUC; at 100 µM; hits give high values.
Chain of Microtubule-associated protein tau (Homo sapiens) (P10636 whole entry, looked up): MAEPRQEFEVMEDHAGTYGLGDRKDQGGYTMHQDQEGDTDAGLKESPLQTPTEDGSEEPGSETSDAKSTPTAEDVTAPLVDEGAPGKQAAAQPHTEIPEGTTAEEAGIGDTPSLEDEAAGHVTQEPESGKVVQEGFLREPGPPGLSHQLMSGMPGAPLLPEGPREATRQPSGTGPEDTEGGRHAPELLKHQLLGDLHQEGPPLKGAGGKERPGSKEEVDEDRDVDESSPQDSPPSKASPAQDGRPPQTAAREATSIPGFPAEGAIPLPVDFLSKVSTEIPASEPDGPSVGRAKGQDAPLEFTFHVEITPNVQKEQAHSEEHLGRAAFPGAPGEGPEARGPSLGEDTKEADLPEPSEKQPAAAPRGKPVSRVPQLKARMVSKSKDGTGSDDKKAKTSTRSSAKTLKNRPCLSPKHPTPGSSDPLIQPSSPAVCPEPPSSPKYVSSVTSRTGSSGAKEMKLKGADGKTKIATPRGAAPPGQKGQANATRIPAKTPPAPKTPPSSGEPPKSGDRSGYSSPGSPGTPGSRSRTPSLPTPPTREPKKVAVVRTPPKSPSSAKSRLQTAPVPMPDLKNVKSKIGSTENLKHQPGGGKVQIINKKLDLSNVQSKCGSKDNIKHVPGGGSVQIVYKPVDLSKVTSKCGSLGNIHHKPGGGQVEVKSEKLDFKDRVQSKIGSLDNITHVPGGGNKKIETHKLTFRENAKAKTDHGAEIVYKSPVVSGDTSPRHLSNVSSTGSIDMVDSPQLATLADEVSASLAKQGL

SMILES | inhibition
CC1(C)CCC2(C(=O)O)CCC3(C)C(=CCC4C5(C)CCC(O)C(C)(CO)C5CCC43C)C2C1 (stereo not drawn) | 65% (inactive)
Cc1ccc2c(c1)c1c(n2CCc2ccc(C)nc2)CCN(C)C1 | -29.9% (inactive)
O=C1C=C(NC(Cc2c[nH]c3ccccc23)C(=O)O)C(=O)c2ccccc21 (stereo not drawn) | 52.4% (inactive)
CC1OC(OCC2OC(Oc3c(-c4ccc(O)c(O)c4)oc4cc(O)cc(O)c4c3=O)C(O)C(O)C2O)C(O)C(O)C1O (stereo not drawn) | 28.7% (inactive)
COC1CC2CCC(C)C(O)(O2)C(=O)C(=O)N2CCCCC2C(=O)OC(C(C)CC2CCC(O)C(OC)C2)CC(=O)C(C)/C=C(\C)C(O)C(OC)C(=O)C(C)CC(C)/C=C/C=C/C=C/1C (stereo not drawn) | 14% (inactive)
COC1CC2CCC(C)C(O)(O2)C(=O)C(=O)N2CCCCC2C(=O)OC(C(C)CC2CCC(OCCO)C(OC)C2)CC(=O)C(C)/C=C(\C)C(O)C(OC)C(=O)C(C)CC(C)/C=C/C=C/C=C/1C (stereo not drawn) | 19.2% (inactive)
C#CCNC1CCc2ccccc21 (stereo not drawn) | -62.3% (inactive)
Cc1cc(=O)n(-c2ccccc2)n1C | 8.96% (inactive)
COc1cc(C(C)=O)ccc1OCCCN1CCC(c2noc3cc(F)ccc23)CC1 | -61.2% (inactive)
CCOc1nc2cccc(C(=O)O)c2n1Cc1ccc(-c2ccccc2-c2nn[nH]n2)cc1 | 36.2% (inactive)
CCc1cc2c(cc1N1CCC(N3CCOCC3)CC1)C(C)(C)c1[nH]c3cc(C#N)ccc3c1C2=O | -7.3% (inactive)
CCN1CCN(Cc2ccc(Nc3ncc(F)c(-c4cc(F)c5nc(C)n(C(C)C)c5c4)n3)nc2)CC1 | 15.2% (inactive)
O=NN(CCCl)C(=O)NC1CCCCC1 | 14.1% (inactive)
O=C(CCCN1CCC(O)(c2ccc(Cl)cc2)CC1)c1ccc(F)cc1 | -16.8% (inactive)
CC(C)(Sc1cc(C(C)(C)C)c(O)c(C(C)(C)C)c1)Sc1cc(C(C)(C)C)c(O)c(C(C)(C)C)c1 | 23% (inactive)
O=c1cc(-c2ccccc2)oc2cc(O)c(O)c(O)c12 | 97.6% (inactive)
COc1cc(C(=O)NCc2ccc(OCCN(C)C)cc2)cc(OC)c1OC | 10.7% (inactive)

SMILES | inhibition
Nc1cccc2c1CN(C1CCC(=O)NC1=O)C2=O (stereo not drawn) | 42.8% (inactive)
CN(C)c1ccc(C=CC=O)cc1 | 37.8% (inactive)
C#CC1(O)CCC2C3CCC4=Cc5oncc5CC4(C)C3CCC21C (stereo not drawn) | 45.1% (inactive)
O=C(CCCCCCC(=O)Nc1ccccc1)NO | -65.2% (inactive)
COc1cc2nc(N(C)CCCNC(=O)C3CCCO3)nc(N)c2cc1OC (stereo not drawn) | 17.4% (inactive)
CNc1ccc2nc3ccc(=[N+](C)C)cc-3sc2c1 | 100% (active)
C=CCc1ccc(O)c(-c2ccc(O)c(CC=C)c2)c1 | 93.5% (inactive)
Nc1c2c(nc3ccccc13)CCCC2 | 20.6% (inactive)
O=C(OC1CC2CCC(C1)[N+]21CCCC1)C(O)(c1ccccc1)c1ccccc1 (stereo not drawn) | 16.5% (inactive)
NC(=O)N1CCC(CC(=O)N2CCC(C3c4ncc(Br)cc4CCc4cc(Cl)cc(Br)c43)CC2)CC1 (stereo not drawn) | 20.1% (inactive)
CCCCOc1ccc(CC(=O)NO)cc1 | 16.6% (inactive)
Cc1ccc(Nc2c(F)cccc2Cl)c(CC(=O)O)c1 | 11.4% (inactive)
Nc1c(N=Nc2ccc(-c3ccc(N=Nc4cc(S(=O)(=O)O)c5ccccc5c4N)cc3)cc2)cc(S(=O)(=O)O)c2ccccc12 | 100% (active)
COC(=O)C1=COC(OC2OC(CO)C(O)C(O)C2O)C2C1CC(O)C2C (stereo not drawn) | -52.1% (inactive)
CC(=O)Oc1cc(C(F)(F)F)ccc1C(=O)O | 27% (inactive)
CC1CCC2(OC1)OC1CC3C4CC=C5CC(O)CC(O)C5(C)C4CCC3(C)C1C2C (stereo not drawn) | 13.9% (inactive)
